From PubChem BioAssay (NCI) come the findings set out here.

Several values for one entry are separate records, joined by “and”; a condition that tells them apart may be missing. Identical values can stand only once. Compounds without any hit were thinned out: in the full panel of roughly 83,000, 20% have a hit.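 Assay: single dose, 48 h. Readout: percent growth (0 = no net growth; negative = cell death). Active: <10.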 More than one record can exist for a structure, and the calls need not agree. Activity calls are given as the source filed them.

The assay deals with MDA-MB-468 breast. Briefly: NCI-60 one-dose screen, 48 h (100 = growth as untreated, 0 = no growth, -100 = all killed). To be noted: 10 µM unless noted.
`Cc1ccc(NC(=S)NNC(=S)NNc2ccccc2)cc1C`: the growth is 99.6% (inactive). Regarding `CC(CNc1nc(Nc2ccc(Cl)c(Cl)c2)nc(C(Cl)(Cl)Cl)n1)N(C)C` (stereo unspecified), the growth is -43.3% (active). Take `COc1cc(/C=C/C(=O)c2c(C)oc3nc[nH]c(=O)c23)ccc1O`: the growth is 113% (inactive). To `CC1(C)CC[C@]2(CO)CC[C@]3(C)[C@H](CC[C@@H]4[C@@]5(C)CC[C@H](O)C(C)(C)[C@@H]5CC[C@]43C)[C@H]2[C@H]1O` belongs 101% (inactive); to `O=C1CSC(c2c(Cl)cccc2Cl)N1c1nc(Cl)cc(=O)[nH]1` (stereo unspecified), 117% (inactive). Turning to `COc1cc(C(=O)/C=C/c2c(C(F)(F)F)nc3sccn23)cc(OC)c1OC`, the growth is -53.4% (active). Regarding `COc1ccc(/C=N/NC(=O)c2cnn3c2NC(c2ccccc2)C3)cc1OC1CCCC1` (stereo unspecified), the growth was 91.1% (inactive). To `O=S(=O)(O)c1cc(O)c2c(N=Cc3ccccc3O)c(S(=O)(=O)O)ccc2c1` belongs 101% (inactive). To `COC(=O)c1nc(N)nc(C(=O)OC)c1C(=O)c1ccc(OC)cc1` belongs 98.1% (inactive) and 47.2% (inactive).

In the case of `CC(C)CC(=O)Nc1n[nH]c2c1CN(C(=O)C1CCN(C)CC1)C2(C)C`, the growth is -44.3% (active).

For the compound `C1=NCCc2ccccc21`, the growth is 109% (inactive). `CN1C(C(=O)Nc2ccccn2)=C(O)c2sc(Cl)cc2S1(=O)=O`: the growth is 98.7% (inactive).

In the case of `CCCC/C=N/NC(=S)NCc1ccccc1`, the growth is 93% (inactive).

In the case of `CC(=O)c1cc(C(=O)N2c3ccccc3Sc3ccccc32)n2ccc3ccccc3c12`, the growth is 43.4% (inactive).

`CNc1ccc2c(c1)c1ccccc1n2C`: the growth was 102% (inactive). To `CCOc1ccc(C(=O)O)cc1` belongs 83.4% (inactive). To `O=C(CSc1nc2c(n1Nc1ccccc1)-c1ccccc1SC2)Nc1nccs1` belongs 104% (inactive); to `COc1ccc2cc3[n+](cc2c1OC)CCc1cc2c(cc1-3)OCO2`, 1.68% (active); to `CS(=O)(=O)Nc1cc(-c2ccc3ncnc(Nc4c(Cl)ccc5c4OCO5)c3c2)cnc1Cl`, -74.3% (active). To `COc1ccc(-c2ncnc3c2ncn3C/C=C/CCl)cc1` belongs -3.89% (active) and 61.5% (inactive); to `Cc1ccc(/C=C2\COc3ccc(O)cc3C2=O)cc1`, 91.4% (inactive); to `CCCCCCCOc1cccc(/C=C2\N=C3SCCCN3C2=O)c1`, 89.2% (inactive). In the case of `CC12CCC(O)CC1=CCC1C2CCC2(C)C3=NN=CC3CC12` (stereo unspecified), the growth was 92.1% (inactive). Turning to `N#CC(C#N)=Cc1cc2ccccc2nc1Oc1ccc(C(F)(F)F)cc1`, the growth was 86.1% (inactive).

`O=C(c1ccccc1)N1N=C(c2ccc(-n3ccc(C(F)(F)F)n3)cc2)CC1c1ccc[nH]1` (stereo unspecified): the growth was 86% (inactive). For `CCOC(=O)c1cc(CC)sc1NC(=O)CC(C)=O`, the growth is 57.2% (inactive).
